Measured values published in PubChem BioAssay (Tox21).
Values joined by “and” are separate entries in the source; they are usually repeats but may differ in a detail not shown here. Identical values can stand only once. Records with an inconclusive call do not appear. Active and inactive are the calls of the source. Unless noted, calls come from the whole dose curve; as a rule, active = well fitted curve in the direction sought with a large enough effect in the repeat runs; inconclusive = weak or mixed curves; inactive = no such curve, though single readings can be large; an effect the other way counts as inactive or inconclusive.

How the values were obtained:
[1] = qHTS assay to identify small molecule antagonists of the glucocorticoid receptor (GR) signaling pathway - cell viability counter screen (AID 720693); note: nearly all actives have a fitted effect of over 55% in size
[2] = qHTS assay for identifying genotoxic compounds that show differential cytotoxicity against isogenic chicken DT40 cell lines with known DNA damage response pathways - Rev3 mutant cell line (AID 743014); note: nearly all actives have a fitted effect of over 55% in size; note: potency is the fitted concentration of half-maximal effect
[3] = qHTS assay to identify small molecule antagonists of the androgen receptor (AR) signaling pathway - cell viability counter screen (AID 743033; note: nearly all actives have a fitted effect of over 45% in size)
[4] = qHTS assay to identify small molecule antagonists of the androgen receptor (AR) signaling pathway using the MDA cell line - cell viability counter screen (AID 743041; note: nearly all actives have a fitted effect of over 45% in size)
Summary of the method: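 MDA-kb2 AR-luc human breast carcinoma cells (MMTV-luciferase, AR/GR responsive) were treated with compounds plus R1881 agonist for 16 h at 37 °C. Viability was read as CellTiter-Fluor fluorescence in the same wells as the reporter assay.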

[5] = qHTS assay for identifying genotoxic compounds that show differential cytotoxicity against isogenic chicken DT40 cell lines with known DNA damage response pathways - Rad54/Ku70 mutant cell line (AID 743015); note: nearly all actives have a fitted effect of over 60% in size; note: potency is the fitted concentration of half-maximal effect
[6] = molecular target: Androgen receptor (Homo sapiens) (UniProt P10275); test: qHTS assay to identify small molecule antagonists of the androgen receptor (AR) signaling pathway (AID 743035; active = well fitted inhibition curve with a large enough effect in the signal ratio in the repeat runs, not every such curve was filed as active; the % refers to the signal ratio)
Androgen receptor (Homo sapiens), sequence (P10275 whole entry, looked up): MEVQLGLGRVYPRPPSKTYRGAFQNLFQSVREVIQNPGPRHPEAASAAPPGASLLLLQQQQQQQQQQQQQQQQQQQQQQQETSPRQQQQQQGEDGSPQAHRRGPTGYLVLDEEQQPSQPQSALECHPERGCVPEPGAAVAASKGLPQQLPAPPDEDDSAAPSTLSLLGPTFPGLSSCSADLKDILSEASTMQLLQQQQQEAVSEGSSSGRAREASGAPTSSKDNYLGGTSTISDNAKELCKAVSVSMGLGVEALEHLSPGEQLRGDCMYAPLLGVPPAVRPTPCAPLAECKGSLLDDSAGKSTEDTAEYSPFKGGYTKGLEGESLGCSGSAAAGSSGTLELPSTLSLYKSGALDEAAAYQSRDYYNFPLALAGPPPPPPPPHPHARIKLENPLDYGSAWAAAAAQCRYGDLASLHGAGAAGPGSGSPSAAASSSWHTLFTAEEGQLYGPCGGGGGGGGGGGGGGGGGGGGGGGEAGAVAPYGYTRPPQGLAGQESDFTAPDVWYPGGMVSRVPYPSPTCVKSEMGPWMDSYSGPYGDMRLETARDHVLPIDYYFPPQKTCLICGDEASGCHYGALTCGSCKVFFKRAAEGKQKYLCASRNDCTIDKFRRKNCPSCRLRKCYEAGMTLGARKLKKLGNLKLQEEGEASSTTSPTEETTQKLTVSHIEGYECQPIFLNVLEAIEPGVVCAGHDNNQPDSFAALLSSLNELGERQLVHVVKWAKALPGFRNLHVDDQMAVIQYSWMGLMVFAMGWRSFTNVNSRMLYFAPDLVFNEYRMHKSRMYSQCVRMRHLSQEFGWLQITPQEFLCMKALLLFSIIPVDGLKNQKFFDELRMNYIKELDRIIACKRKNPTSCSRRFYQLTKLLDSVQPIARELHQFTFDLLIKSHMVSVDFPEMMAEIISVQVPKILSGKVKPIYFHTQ
Summary of the method: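 HEK293 cells stably carrying UAS-beta-lactamase reporter, 2,000/well, given compounds plus R1881 agonist and incubated 16 h at 37C. LiveBLAzer B/G FRET substrate then added for 2 h at room temperature before fluorescence reading.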

[7] = molecular target: Androgen receptor (Homo sapiens) (UniProt P10275); test: qHTS assay to identify small molecule agonists of the androgen receptor (AR) signaling pathway (AID 743036; active = well fitted activation curve with a large enough effect in the signal ratio in the repeat runs, with a control signal flat, not every such curve was filed as active; the % refers to the signal ratio)
Summary of the method: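 Reporter line: GeneBLAzer AR-UAS-bla-GripTite (HEK293). Steps: plate cells, 4 h rest, add compounds, 16 h at 37C, add LiveBLAzer B/G substrate, 2 h at RT, read fluorescence.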

[8] = molecular target: Androgen receptor (Homo sapiens) (UniProt P10275); test: qHTS assay to identify small molecule agonists of the androgen receptor (AR) signaling pathway using the MDA cell line (AID 743040; note: nearly all actives have a fitted effect of over 20% in size; note: potency is the fitted concentration of half-maximal effect)
Summary of the method: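 MDA-kb2 breast carcinoma cells stably carrying an MMTV-driven luciferase reporter (AR- and GR-responsive) were seeded and held 5 h at 37C, 0% CO2, then exposed to compounds in DMSO for 16 h. Luminescence was read 30 min after ONE-Glo addition.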

[9] = molecular target: Androgen receptor (Homo sapiens) (UniProt P10275); test: qHTS assay to identify small molecule antagonists of the androgen receptor (AR) signaling pathway using the MDA cell line (AID 743042; note: nearly all actives have a fitted effect of over 55% in size)
Summary of the method: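 MDA-kb2 cells (human breast carcinoma, stably carrying an MMTV-luciferase reporter responsive to AR and GR) were plated at 3,000 cells/well and preincubated 5 hr at 37C, then given compound plus R1881 agonist for 16 h. ONE-Glo luminescence was read.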

[10] = qHTS assay for identifying genotoxic compounds that show differential cytotoxicity against isogenic chicken DT40 cell lines with known DNA damage response pathways - wild type cell line (AID 743012); note: nearly all actives have a fitted effect of over 60% in size
Summary of the method: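 Wild-type DT40 cells (300/well) exposed to compounds for 40 hours at 37 C/5% CO2. Viability read by CellTiter-Glo luminescence after 30 min at room temperature.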

Measured: Potency

CC(=O)c1ccc(C)cc1
inactive: [1] | [2] | [3] | [4]

Cn1cnc2c(=O)[nH]c(N)nc21
inactive: [1] | [2] | [3] | [4]

Cn1ccc2cc3c(cc21)CCN3C(=O)Nc1cccnc1
inactive: [1] | [3] | [4]
active: [2] 13.3 µM

O=C(O)Cc1cc(I)c(Oc2cc(I)c(O)c(I)c2)c(I)c1
inactive: [1] | [2] | [5] | [3] | [4]

C[C@H](O)C(=O)Nc1c(I)c(C(=O)NC(CO)CO)c(I)c(C(=O)NC(CO)CO)c1I
inactive: [1] | [2] | [5] | [4]

OCc1ccccn1
inactive: [1] | [2] | [3] | [4]

COCCOC(=O)CC#N
inactive: [1] | [2] | [5] | [3] | [4]

O=C(O)c1ccccc1-c1ccc(C(F)(F)F)cc1
inactive: [1] | [2] | [5] | [3] | [4]

C#CC(O)CCCCC (configuration not stated)
inactive: [1] | [2] | [5] | [3] | [4]

CCCCCCCCCCC1CO1 (configuration not stated)
active: [2] 68.6 µM
inactive: [1] | [3] | [4]

COc1cccc(Br)c1
not listed: [10]
inactive: all other assays above

CC1=CC(=O)CCC1
inactive: [1] | [2] | [3] | [4]

CC(C)[C@H](N)C(=O)OCCOCn1cnc2c(=O)[nH]c(N)nc21
active: [2] 23.7 µM
inactive: [1] | [3] | [4]

C=C(C)C(=O)NCCCN(C)C
inactive: [1] | [2] | [5] | [3] | [4]

CN(C)CCOC(c1ccc(Cl)cc1)c1ccccn1 (configuration not stated)
inactive: [1] | [2] | [5] | [3] | [4]

CC(=O)CCc1ccc(O)cc1
inactive: [1] | [2] | [3] | [4]

CC(=O)OC(C)(C)C
inactive: [1] | [2] | [5] | [3] | [4]

CCCCC1CCCCC(=O)O1 (configuration not stated)
inactive: [1] | [2] | [5] | [3] | [4]

C=C[Si](OC)(OC)OC
inactive: [1] | [2] | [5] | [3] | [4]

CC/C=C\C#N
inactive: [1] | [2] | [5] | [3] | [4]

c1ccc2cnncc2c1
inactive: [1] | [2] | [5] | [3] | [4]

CC(C)CCOC(=O)CC(C)C
inactive: [1] | [2] | [3] | [4]

COc1cc(O)cc(O)c1
inactive: [1] | [2] | [3] | [4]

C=C(C)[C@@H]1CCC2=CC(=O)C[C@@H](C)[C@]2(C)C1
inactive: [1] | [2] | [5] | [3] | [4]

CC(C)(O)Cc1ccccc1
inactive: [1] | [2] | [3] | [4]

O=Cc1ccccc1[N+](=O)[O-]
inactive: [1] | [3] | [4]

O=S(=O)(O)c1ccccc1O
not listed: [2] | [10]
inactive: all other assays above

CCO[Si](CCCN=C=O)(OCC)OCC
inactive: [1] | [2] | [3] | [4]

NC(=O)c1ncn([C@@H]2O[C@H](CO)[C@@H](O)[C@H]2O)c1N
inactive: [1] | [5] | [3] | [4]

CCN1CCCC(OC(=O)C(c2ccccc2)c2ccccc2)C1 (configuration not stated)
inactive: [1] | [3] | [4]

C=C(C)C(=O)NCCC[N+](C)(C)C
inactive: [1] | [5] | [3] | [4]

CCn1cc(C(=O)O)c(=O)c2cc(F)c(N3CCN(C)CC3)cc21
inactive: [1] | [3] | [4]

Cc1nccn1CC1CCc2c(c3ccccc3n2C)C1=O (configuration not stated)
inactive: [1] | [5] | [3] | [4]

Cc1nc(-c2ccc(OCC(C)C)c(C#N)c2)sc1C(=O)O
inactive: [1] | [3] | [4] | [9]
active: [8] 1.19 µM

C=CCOc1nc(OCC=C)nc(OCC=C)n1
inactive: [1] | [3]

CCC(C)(C)C1CCC(OC)CC1 (configuration not stated)
inactive: [1] | [5] | [3] | [4]

Nc1ccn(C2CO[C@H](CO)O2)c(=O)n1 (some centres not stated)
inactive: [1] | [3] | [4]

CC(C)c1cccc(O)c1
inactive: [1] | [5] | [3] | [4]

CC(C)COC(=O)C(C)C
inactive: [1] | [5] | [3] | [4]

NC1CCN(c2cccc(Cl)n2)CC1
inactive: [3] | [6] | [7] | [8] | [4] | [9]

OCCN1C[C@H](O)[C@@H](O)[C@H](O)[C@H]1CO
not listed: [1]
inactive: all other assays above

CCOC(=O)Cn1c(=O)sc2cccc(Cl)c21
inactive: [1] | [5] | [3] | [4]

CO[Si](OC)(OC)OC
inactive: [1] | [3] | [4]

C1C2OC2C2C1C1CC2C2OC12 (configuration not stated)
inactive: [10] | [2] | [5] | [3] | [4]

CCC(=O)c1cccc(Cl)c1
inactive: [1] | [5] | [3] | [4]

CCCc1ccc(N)cc1
inactive: [1] | [5] | [3] | [4]

Cc1ccccc1Br
inactive: [10] | [2] | [5] | [3] | [4]

CC(CCO)CCCC(C)(C)O (configuration not stated)
active: [2] 48.6 µM
inactive: [1] | [4]

c1ccc(CCCc2ccccn2)cc1
inactive: [2] | [3] | [4]

Nc1nc(F)nc2c1ncn2[C@@H]1O[C@H](CO)[C@@H](O)[C@@H]1O
active: [2] 596 nM and 1.88 µM
inactive: [1] | [3] | [4]

O=C(O)c1ccc[n+]([O-])c1
not listed: [2] | [10]
inactive: all other assays above

N[C@@H](CS)C(=O)O
inactive: [10] | [2] | [5] | [3] | [4]

CCCCCCCCCCCl
inactive: [5] | [3] | [4]

CCCCCCCCN(C)CCCCCCCC
inactive: [1] | [3] | [6] | [8] | [4] | [9]

CC1=CCC2C(C1)C2(C)C (configuration not stated)
not listed: [2] | [5] | [10]
inactive: all other assays above

OC1OC[C@@H](O)[C@H](O)[C@H]1O (some centres not stated)
inactive: [1] | [5] | [3] | [4]

Oc1ccc2c(c1)OC[C@@H](N1CCC(O)(c3ccc(F)cc3)CC1)[C@H]2O
inactive: [1] | [3] | [4]

CCC(=O)/C=C/c1ccc(OC)cc1
inactive: [1] | [3] | [4]
active: [5] 54.5 µM

CC1CCN(CCCC(=O)c2ccc(F)cc2)CC1
inactive: [1] | [3]
active: [5] 7.5 µM

CCCCCCCCC=O
inactive: [10] | [2] | [5] | [3]

CN1[C@@H]2CC[C@H]1CC(NC(=O)n1c(=O)[nH]c3ccccc31)C2 (some centres not stated)
not listed: [2] | [10]
inactive: all other assays above
